From PMC5540273 (PLoS ONE, 2017) come the findings set out here.

Conditions in all cases: concentration: 1 μM,replicates: in singlicate; n = 1
Assay [1] deals with PLK2.
Assay [2] concerns PLK3.
The subject of assay [3] is PLK4.
The subject of assay [4] is PRKCD.
The subject of assay [5] is PRKCE.
Assay [6] relates to PRKCH.
The subject of assay [7] is PRKCI.
In assay [8] the test system is PRKCQ.
Assay [9] has as its system PRKD1.
The subject of assay [10] is PRKD2.
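Further: KINOMEscan kinase panel screen.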

Consider `Cc1ccc(Nc2ccnc(Nc3ccc4c(c3)CS(=O)(=O)C4)n2)cc1O.Cl` [GW579362], for which the “%Inh” value is on record as 0% in assay [1]; 4% in assay [2]; 99.7% in assay [3]; 0% in [4]; 19% in [5]; 0% in assay [6]. For the same compound, the “%Inh” value in assay [7] was 32%; in [8], 46%; in [9], 29%; in [10] it was 55%.
Regarding `C[C@@H]1CNc2c(sc3ccc4nc(-c5ccc(O)cc5)ccc4c23)C(=O)N1`, the “%Inh” value was determined as 6% in assay [1]; 15% in assay [2]; 90.1% in assay [3]; 43% in assay [4]; 46% in assay [5]; 35% in assay [6]. For the same compound, the “%Inh” value is on record as 5% in [7], 59% in assay [8], 70% in assay [9] and 34% in assay [10].
In the case of `O=c1[nH]cc(-c2ccc(O)cc2)c2sc(-c3ccncc3)cc12` [GSK1033723], the “%Inh” value in assay [1] was 0%; in [2], 0%; in assay [3] it was 0%; in assay [4], 0%; in [5], 21%; in [6] it was 0%. Further, the “%Inh” value in [7] is 33%; in [8], 19%; in [9], 0%; in assay [10] it was 0%.
Regarding `Cc1n[nH]c2cc(Nc3ccnc(Nc4cccc(CN5CCOCC5)c4)n3)ccc12` [GW682569], the “%Inh” value came out at 15% in [1]; 53% in assay [2]; 72% in [3]; 0% in [4]; 51% in assay [5]; 0% in assay [6]. The “%Inh” value is given as 26% in assay [7], 0% in assay [8], 0% in assay [9] and 0% in [10].
`O=C(Nc1cccc(C(F)(F)F)c1)c1cccc(Oc2ccc3nccn3n2)c1`: the “%Inh” value came to 11% in [1]; 0% in assay [2]; 0% in [3]; 22% in [4]; 1% in [5]; 0% in assay [6]. Moreover, the “%Inh” value in assay [7] is 13%; in assay [8] it was 51%; in [9] it was 0%; in [10] it was 0%.
`c1ccc(Oc2ccc(Nc3ccnc4ccc(-c5ccccn5)cc34)cc2)cc1` [GW407034]: the “%Inh” value is listed as 0% in assay [1]; 0% in [2]; 15% in assay [3]; 0% in assay [4]; 3% in [5]; 0% in assay [6]. Moreover, the “%Inh” value is on record as 0% in assay [7], 27% in [8], 0% in assay [9] and 5% in assay [10].
For `CCn1c(-c2nonc2N)nc2cncc(Br)c21` [SB-738004], the “%Inh” value is recorded as 8% in assay [1]; 14% in assay [2]; 76% in assay [3]; 21% in assay [4]; 92.8% in assay [5]; 58% in [6]. For the same compound, the “%Inh” value was found to be 36% in assay [7], 6% in [8], 0% in [9] and 11% in assay [10].
Regarding `CCN1CCN(CCCC(=O)Nc2n[nH]c3nc(-c4ccc(O)cc4)c(Br)cc23)CC1` [SB-731579], the “%Inh” value was determined as 0% in assay [1]; 0% in assay [2]; 0% in assay [3]; 64% in [4]; 70% in assay [5]; 19% in assay [6]. For the same compound, the “%Inh” value in assay [7] turned out to be 2%; in assay [8], 0%; in assay [9], 1%; in assay [10], 0%.
For `COc1cccc(CNC(=O)NC2CCN(c3ccnc(Nc4cc(OC)c(OC)c(OC)c4)n3)C2)c1` (stereo not shown) [GSK1379765], the “%Inh” value in assay [1] amounted to 0%; in [2], 0%; in assay [3], 43%; in assay [4] it was 0%; in assay [5], 17%; in [6], 12%. Besides, the “%Inh” value in [7] is recorded as 31%; in assay [8], 37%; in assay [9] it was 0%; in assay [10], 3%.
On to `CCCC(=O)Nc1n[nH]c2ncccc12` [SB-601436], for which the “%Inh” value in assay [1] was 7%; in assay [2] it was 7%; in [3], 0%; in assay [4] it was 0%; in [5], 19%; in assay [6], 0%. In addition, the “%Inh” value in [7], in assay [8], in assay [9] and in assay [10] was 0% in each case.
Consider `FC(F)(F)c1cc(Br)cc(Nc2nccc(-c3cnn4ncccc34)n2)c1` [GW810578], for which the “%Inh” value in assay [1] is 24%; in [2] it was 13%; in assay [3] it was 26%; in [4], 16%; in assay [5], 4%; in [6], 7%. For the same compound, the “%Inh” value in assay [7] is 0%; in assay [8], 1%; in [9], 4%; in assay [10] it was 0%.
As to `O=C1NCCc2[nH]c(-c3ccncc3)cc21`, the “%Inh” value in assay [1] is given as 37%; in assay [2] it was 40%; in assay [3], 30%; in assay [4], 27%; in assay [5], 59%; in assay [6], 58%. Moreover, the “%Inh” value is given as 18% in assay [7], 46% in [8], 72% in [9] and 0% in assay [10].
With `CN1CCN(CCCNc2nccc(-c3c(-c4ccc(F)cc4)nn4cc(C(N)=O)ccc34)n2)CC1` [GW622475], the “%Inh” value in [1] is recorded as 0%; in [2], 0%; in [3], 10%; in assay [4], 29%; in assay [5], 14%; in assay [6], 22%. Moreover, the “%Inh” value in assay [7] was determined as 41%; in assay [8], 42%; in assay [9] it was 65%; in [10] it was 67%.
Consider `COc1cc2c(Nc3ccc(NC(=O)c4ccccc4)cc3)ncnc2cc1OCCCN1CCOCC1` [GSK301329], for which the “%Inh” value in assay [1] is on record as 0%; in assay [2], 0%; in [3], 36%; in assay [4] it was 6%; in assay [5], 0%; in assay [6] it was 0%. The “%Inh” value in [7] was 0%; in assay [8] it was 9%; in [9], 0%; in [10], 4%.
In the case of `NC(=O)c1ccc(-c2cc3ncnc(SCC(=O)O)c3s2)cc1`, the “%Inh” value is on record as 0% in assay [1]; 6% in [2]; 56% in assay [3]; 0% in [4]; 0% in assay [5]; 0% in assay [6]. Further, the “%Inh” value in assay [7], in assay [8], in assay [9] and in [10] was 0% throughout.
As to `O=C(Nc1ccc(Oc2ccc3nc(NC(=O)C4CC4)cn3n2)c(F)c1)c1cccn(-c2ccccc2)c1=O`, the “%Inh” value in assay [1], in assay [2], in assay [3], in assay [4], in assay [5] and in [6] was 0% in each case. Further, the “%Inh” value is 28% in assay [7], 0% in [8], 0% in [9] and 9% in assay [10].
